These results are taken from PubChem BioAssay.

Assay [1] can be described thus: inhibitors of TNFa-induced NFkB p65 translocation, primary screen, imaging, HUVEC, MLSMR starter and 10KST1 sets (AID 438;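 active = inhibition above 20% together with a positive visual image hit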;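 note: compound added about 3h40 before a 20 min TNFalpha stimulation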;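 for inhibition: signal is the nuclear over cytoplasmic p65 intensity ratio per well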). The note with it: HUVEC TNFa-induced p65 nuclear translocation; cell count: measured here: nuclei count (cytotoxicity indicator), at 2.08 µM; inhibition: at 2 µM, stronger effect = higher value, 0% TNFa-plus-vehicle, 100% no-TNFa wells.
Assay [2] is described as follows: reduction of polyQ htt aggregates in cells – imaging, exon1htt(103Q)mCFP cells, high-content imaging, primary screen (AID 483;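 active = visual image review flags a hit and inhibition of aggregation exceeds 20%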;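 note: compound exposure lasted 3 days before fixation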;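 for nuclei count: percent of the per-plate median nuclei count of sample wells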). The note with it: exon1htt(103Q)mCFP cell line, aggregate imaging, at 2 µM; inhibition of aggregation: stronger effect = higher value; nuclei count: measured here: cell count, toxicity.
A short description of assay [3]: endothelial E-selectin expression blockers – imaging, HUVEC, immunofluorescence, MLSMR starter and 10KST1 sets, primary screen (AID 487;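 active = visually confirmed hit in the image check and inhibition above 20%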;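 for inhibition: signal is fraction of cell area covered by stained E-selectin grains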;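 for nuclei count: 100% = median nuclei count of all wells on the same plate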). As to conditions: HUVEC TNFalpha-induced E-selectin immunofluorescence imaging, at 2 µM; inhibition: stronger effect = higher value; nuclei count: measured here: cell number, toxicity.
Assay [4] addresses Voltage-gated potassium channel subunit beta-2 (Rattus norvegicus) (UniProt P62483). The assay is described as follows: inhibitors of rat Kvbeta2 reductase activity – biochemical, NADPH fluorescence, primary screen (AID 622;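 active = fluorescence slope higher than the sample average by over 3 SD, cut at about -0.22 in these data, passing the limit was not always enough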;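 note: slope of raw intensity against log time taken from 70 to 1610 s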). The note with it: recombinant KvBeta, 4-cyanobenzaldehyde reduction, at 10 µM, stronger effect = higher value.
For assay [5] the target is unchanged. Put plainly: enhancers of rat Kvbeta2 NADPH turnover – biochemical, NADPH fluorescence, primary screen (AID 623).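 Note: fluorescence intensity change per second fitted from 20 to 320 s.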 The note with it: Recombinant KvBeta, NADPH fluorescence decrease slope, 10 min; at 10 µM; stronger effect = lower value.
In assay [6] the target is Alpha-2C adrenergic receptor (Homo sapiens) (UniProt P18825). Put plainly: compounds altering alpha2C-coupled GIRK flux – cell-based, HEK293 alpha2C/GIRK1/2, thallium flux, primary screen (AID 624;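 active = fluorescence slope after compound addition differing from the mean of all screened samples at 99.7% confidence, in either direction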;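 note: slope of fluorescence ratio to pre-addition baseline per second over 15 to 24 s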). The note with it: thallium flux BTC fluorescence, at 10 µM, actives lie on both sides.
Chain of Alpha-2C adrenergic receptor (Homo sapiens) (P18825 whole entry, looked up): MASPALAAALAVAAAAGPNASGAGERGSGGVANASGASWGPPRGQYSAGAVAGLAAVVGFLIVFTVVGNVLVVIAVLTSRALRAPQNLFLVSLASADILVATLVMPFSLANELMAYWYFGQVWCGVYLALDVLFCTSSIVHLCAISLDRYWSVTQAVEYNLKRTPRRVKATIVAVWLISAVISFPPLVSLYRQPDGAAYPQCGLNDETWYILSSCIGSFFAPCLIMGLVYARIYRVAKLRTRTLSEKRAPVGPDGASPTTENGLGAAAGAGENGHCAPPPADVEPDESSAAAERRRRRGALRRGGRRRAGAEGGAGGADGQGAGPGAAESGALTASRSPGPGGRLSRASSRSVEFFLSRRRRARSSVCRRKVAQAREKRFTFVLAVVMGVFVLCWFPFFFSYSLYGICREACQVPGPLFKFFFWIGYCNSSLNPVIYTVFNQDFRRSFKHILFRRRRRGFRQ
A short description of assay [7]: blockers of RIG-like receptor reporter activation – cell-based, Sendai virus stimulus, luciferase, 10K MLSCN set, TLR/RLR signaling modifier project, primary screen (AID 602276;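 active = inhibition at or above 50% at 10 µM; inactive = inhibition below 50%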;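 note: firefly luciferase from ISG56 promoter only with Renilla not read in this screen; 0% = Sendai virus plus DMSO and 100% = medium plus DMSO without virus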). The note with it: HEK293 RL24 IRF3 luciferase reporter, at 10 µM, stronger effect = higher value.
Assay [8] can be described thus: TLR3 IRF3 reporter activation blockers – cell-based, poly I:C stimulus, luciferase, 10K MLSCN set, primary screen (AID 602277;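 active = inhibition of the reporter signal at or above 50%; inactive = inhibition below 50%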). The note with it: HEK293-TLR3 RL24 IRF3 luciferase reporter, at 10 µM, stronger effect = higher value.

The source made the active and inactive calls.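 Rule for the calls, unless noted: active = NADPH fluorescence slope more negative than the mean of all samples by about 3 SD, 99.7% confidence; inactive = the rest.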

Chain of Voltage-gated potassium channel subunit beta-2 (Rattus norvegicus) (P62483 whole entry, looked up): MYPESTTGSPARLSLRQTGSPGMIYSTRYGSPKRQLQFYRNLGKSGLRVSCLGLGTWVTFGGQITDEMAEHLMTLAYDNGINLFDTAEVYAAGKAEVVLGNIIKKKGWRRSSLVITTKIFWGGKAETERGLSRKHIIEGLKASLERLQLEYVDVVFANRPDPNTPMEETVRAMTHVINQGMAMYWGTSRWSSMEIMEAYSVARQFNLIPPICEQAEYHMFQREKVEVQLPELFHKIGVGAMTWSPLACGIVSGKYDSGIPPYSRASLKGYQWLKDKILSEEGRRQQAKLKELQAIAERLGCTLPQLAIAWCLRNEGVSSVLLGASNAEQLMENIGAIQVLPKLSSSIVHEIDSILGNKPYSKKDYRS

Consider `CC(=O)n1cc(-c2ccncc2)c2ccccc21`, for which, in assay [1], the cell count came out at 474. Also, the inhibition in assay [1] is -5% (inactive); in assay [3], -74.9% (inactive); in assay [7], -5.39% (inactive); in assay [8] it was 11.5% (inactive). Also, the inhibition of aggregation in assay [2] is 22.9% (inactive). Besides, the nuclei count in assay [2] was found to be 69.3%; in assay [3], 106%. For the same compound, the fluorescence slope in assay [4] was -0.57 (inactive). In addition, the NADPH fluorescence slope in assay [5] is -1.3e-05 (inactive). The slope in assay [6] is 0.00696 (inactive).

Take `CCCCn1c(=O)[nH]c(=O)c2c1nc(-c1ccncc1)n2CCOC`: the cell count in assay [1] amounted to 542. For the same compound, the inhibition in assay [1] was -15.4% (inactive); in assay [3] it was -19.9% (inactive); in assay [7] it was 0.301% (inactive); in assay [8], 33.4% (inactive). In addition, the inhibition of aggregation in assay [2] was -7.3% (inactive). Besides, the figures for the nuclei count in assay [2] and in assay [3] were 107% and 138%, respectively. The fluorescence slope in assay [4] was -0.446 (inactive). In addition, in assay [5], the NADPH fluorescence slope is -4.3e-05 (inactive). The slope in assay [6] was 0.00406 (inactive).

With `O=C(CSc1nnnn1C1CCCCC1)N1CCc2ccccc21`, the cell count in assay [1] was 348. Besides, the inhibition in assay [1] was 0.8% (inactive); in assay [3] it was 1.9% (inactive); in assay [7] it was 9.99% (inactive); in assay [8], -10% (inactive). In assay [2], the inhibition of aggregation is -13.7% (inactive). Further, the nuclei count in assay [2] was 101%; in assay [3], 120%. The fluorescence slope in assay [4] is -0.566 (inactive). Moreover, in assay [5], the NADPH fluorescence slope was -4e-05 (inactive). Further, the slope in assay [6] is 0.00388 (inactive).

`CCCn1c(SCC(=O)N2CCN(c3ccccc3)CC2)nc2ccccc2c1=O`: in assay [1], the cell count was 331. Also, the inhibition in assay [1] was -8.5% (inactive); in assay [3], 23.2% (inactive); in assay [7], -9.23% (inactive); in assay [8], -10.6% (inactive). For the same compound, the inhibition of aggregation in assay [2] is -6.7% (inactive). Further, the nuclei count in assay [2] was 101%; in assay [3] it was 124%. In assay [4], the fluorescence slope was -0.595 (inactive). Further, the NADPH fluorescence slope in assay [5] is 3.4e-07 (inactive). In addition, the slope in assay [6] is 0.00536 (inactive).

On to `CCOCCCn1c(=NC(C)=O)c(C(=O)OCC)cc2c(=O)n3ccccc3nc21`, for which the cell count in assay [1] was found to be 473. Also, the inhibition in assay [1] was -3.3% (inactive); in assay [3], -119% (inactive); in assay [7], -7.28% (inactive); in assay [8], -15% (inactive). The inhibition of aggregation in assay [2] was 2.4% (inactive). The nuclei count in assay [2] worked out at 108%; in assay [3], 129%. In assay [4], the fluorescence slope is -0.114 (inactive). Moreover, the NADPH fluorescence slope in assay [5] is -3.8e-05 (inactive). Besides, the slope in assay [6] was 0.00394 (inactive).

For the compound `CCOc1ccc(N2CC(C(=O)Nc3cccc(C)c3C)CC2=O)cc1` (centres undefined), in assay [1], the cell count stood at 694. Further, the inhibition in assay [1] is 0.6% (inactive); in assay [3] it was -61.5% (inactive); in assay [7], 8.36% (inactive); in assay [8], 8.88% (inactive). The inhibition of aggregation in assay [2] was 12.5% (inactive). Further, the nuclei count worked out at 85.4% in assay [2] and 114% in assay [3]. For the same compound, in assay [4], the fluorescence slope is -0.608 (inactive). Further, in assay [5], the NADPH fluorescence slope was -1.8e-05 (inactive). The slope in assay [6] is 0.00361 (inactive).

In the case of `Cn1c(=O)c(=O)n(C)c2cc(S(=O)(=O)N3CCCCC3)ccc21`, in assay [1], the cell count was 289. Besides, the inhibition in assay [1] is 0.7% (inactive); in assay [3], -3.4% (inactive); in assay [7] it was 14.8% (inactive); in assay [8], 14.6% (inactive). Besides, the inhibition of aggregation in assay [2] is 22.5% (inactive). The nuclei count in assay [2] was 83.6%; in assay [3], 87.6%. Further, in assay [4], the fluorescence slope was -0.426 (inactive). In addition, in assay [5], the NADPH fluorescence slope is -7.3e-05 (inactive). For the same compound, the slope in assay [6] is 0.00642 (inactive).

Consider `Cc1oc(-c2ccc(Cl)cc2)nc1CS(=O)CC(=O)NCCCN(C)C1CCCCC1` (centres undefined), for which the cell count in assay [1] was 584. In addition, the inhibition in assay [1] is 3.8% (inactive); in assay [3], -47% (inactive); in assay [7] it was 15.7% (inactive); in assay [8], 30.4% (inactive). Further, the inhibition of aggregation in assay [2] is -6.2% (inactive). The nuclei count in assay [2] was found to be 94.6%; in assay [3], 127%. The fluorescence slope in assay [4] was -0.603 (inactive). In addition, in assay [5], the NADPH fluorescence slope was 1.3e-05 (inactive). Moreover, the slope in assay [6] is 0.00462 (inactive).

In the case of `O=C(CCSc1nccn1Cc1ccccc1)N1CCOCC1`, in assay [1], the cell count was 447. For the same compound, the inhibition was -6.8% (inactive) in assay [1], -7.8% (inactive) in assay [3], 1.9% (inactive) in assay [7] and -9.28% (inactive) in assay [8]. Also, in assay [2], the inhibition of aggregation is -9.1% (inactive). In addition, the nuclei count in assay [2] amounted to 93.1%; in assay [3], 80.8%. Moreover, the fluorescence slope in assay [4] is -0.524 (inactive). In assay [5], the NADPH fluorescence slope was -5.2e-05 (inactive). Also, in assay [6], the slope was 0.00524 (inactive).

In the case of `C=CCn1c(SCC(=O)c2cc(C)n(C(C)COC)c2C)nc2sc(C)c(C)c2c1=O` (centres undefined), the cell count in assay [1] was 357. Besides, the inhibition in assay [1] is 3% (inactive); in assay [3], -1.2% (inactive); in assay [7], 7.26% (inactive); in assay [8], 22.9% (inactive). For the same compound, the inhibition of aggregation in assay [2] is -8.9% (inactive). Also, the nuclei count in assay [2] was 99.9%; in assay [3] it was 100%. In addition, the fluorescence slope in assay [4] is -0.459 (inactive). Besides, in assay [5], the NADPH fluorescence slope is 1e-05 (inactive). In addition, the slope in assay [6] is 0.00515 (inactive).

Consider `CCOC(=O)c1ccc(NCc2nc3ccccc3[nH]2)cc1`, for which the cell count in assay [1] stood at 670. The inhibition in assay [1] is -7.9% (inactive); in assay [3], -46% (inactive); in assay [7], -76.1% (inactive); in assay [8], -152% (inactive). In addition, in assay [2], the inhibition of aggregation is -14.3% (inactive). The figures for the nuclei count in assay [2] and in assay [3] were 102% and 126%, respectively. The fluorescence slope in assay [4] is -0.558 (inactive). Also, the NADPH fluorescence slope in assay [5] was 2.8e-05 (inactive). Moreover, the slope in assay [6] is 0.00739 (inactive).

`COc1ccc(S(=O)(=O)NCCC(=O)NC2CCCCCCC2)cc1`: the cell count in assay [1] was determined as 293. Also, the inhibition was 2.8% (inactive) in assay [1], -89.3% (inactive) in assay [3], 17.8% (inactive) in assay [7] and 26% (inactive) in assay [8]. In addition, the inhibition of aggregation in assay [2] is 13.6% (inactive). Moreover, the nuclei count in assay [2] stood at 95%; in assay [3], 97%. The fluorescence slope in assay [4] was -0.4 (inactive). For the same compound, the NADPH fluorescence slope in assay [5] is -8.9e-05 (inactive). Further, the slope in assay [6] is 0.00674 (inactive).

Regarding `O=C(CCc1nc2ccccc2s1)OCC(=O)N1CCN(C(=O)c2ccco2)CC1`, the cell count in assay [1] is 641. Further, the inhibition in assay [1] is -7.6% (inactive); in assay [3], -126% (inactive); in assay [7], 14.9% (inactive); in assay [8], 24.8% (inactive). Besides, the inhibition of aggregation in assay [2] is -0.7% (inactive). The nuclei count worked out at 100% in assay [2] and 128% in assay [3]. Also, the fluorescence slope in assay [4] was -0.584 (inactive). Besides, the NADPH fluorescence slope in assay [5] is -2.7e-05 (inactive). For the same compound, the slope in assay [6] was 0.00548 (inactive).

For `Cc1ccc2c(c1)NC(=O)C(CC(=O)NCCN(CC(C)C)CC(C)C)O2` (centres undefined), in assay [1], the cell count was 659. Further, the inhibition in assay [1] is 4.4% (inactive); in assay [3], -11% (inactive); in assay [7], -16.7% (inactive); in assay [8], -6.31% (inactive). The inhibition of aggregation in assay [2] is 7.8% (inactive). For the same compound, the results for the nuclei count in assay [2] and in assay [3] were 102% and 125%, respectively. In assay [4], the fluorescence slope is -0.584 (inactive). The NADPH fluorescence slope in assay [5] is 6e-06 (inactive). Besides, the slope in assay [6] is 0.00608 (inactive).
